Data published in PubChem BioAssay (NCI).
Compounds without any hit were thinned out: in the full panel of roughly 79,000, 15% have a hit. A number with no mark means an inactive call. The source made the active and inactive calls. Rule as the data show it: active = growth inhibition above about 70%; inactive = the rest.

Experiments:
[1] = NCI Yeast Anticancer Drug Screen. Data for the rad50 strain (AID 155);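 also: 0% = growth of vehicle-only cultures of the same strain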; details: S. cerevisiae rad50 strain growth inhibition, hits give high values
In short: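 Genetically altered yeast (DNA repair pathway); compound treatment; growth inhibition vs vehicle ctrl.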

[2] = NCI Yeast Anticancer Drug Screen. Data for the mec2-1 strain (AID 157); details: S. cerevisiae mec2-1 strain, hits give high values
In short: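 Readout is yeast growth inhibition, normalised to vehicle-treated controls, in the mec2-1 strain exposed to compound.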

[3] = NCI Yeast Anticancer Drug Screen. Data for the sgs1 mgt1 strain (AID 161);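 also: 0% = growth of cultures given vehicle only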; details: S. cerevisiae sgs1 mgt1 strain, hits give high values
In short: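 Compounds are added to genetically altered yeast, and growth is compared with cultures given vehicle alone to give percent inhibition.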

[4] = NCI Yeast Anticancer Drug Screen. Data for the cln2 rad14 strain (AID 165);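 also: 0% = growth equal to vehicle treated cultures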; details: S. cerevisiae cln2 rad14 strain, hits give high values
In short: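 Relative to vehicle controls, growth inhibition of compound-treated cln2 rad14 yeast was recorded.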

[5] = NCI Yeast Anticancer Drug Screen. Data for the bub3 strain (AID 167); details: S. cerevisiae bub3 mutant strain, hits give high values
In short: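 Yeast carrying a defined mutation is treated with each compound, and growth is compared with that of vehicle-exposed cells to give inhibition.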

[6] = NCI Yeast Anticancer Drug Screen. Data for the mlh1 rad18 strain (AID 175); details: S. cerevisiae mlh1 rad18 strain growth inhibition, hits give high values
In short: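 Test agents were incubated with a yeast strain of defined genotype (DNA damage repair defect). Inhibition of growth was derived by comparison with vehicle-exposed cultures.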

[7] = at 5.0 µM (retest, dose inferred, filed as 0.5)
[8] = at 50.0 µM (retest, dose inferred, filed as 5.0)

Compound | growth inhibition [1, 7] | growth inhibition [1, 8] | growth inhibition ([1]; at 50.0 µM) | growth inhibition [2, 7] | growth inhibition [2, 8] | growth inhibition ([2]; at 50.0 µM) | growth inhibition [3, 7] | growth inhibition [3, 8] | growth inhibition ([3]; at 50.0 µM) | growth inhibition [4, 7] | growth inhibition [4, 8] | growth inhibition ([4]; at 50.0 µM) | growth inhibition [5, 7] | growth inhibition [5, 8] | growth inhibition ([5]; at 50.0 µM) | growth inhibition [6, 7] | growth inhibition [6, 8] | growth inhibition ([6]; at 50.0 µM)
CN=c1sc2c(n1C)C(=O)c1ccccc1C2=O | 26% | 48% | 82.6% (active) | 17% | 40% | 75.7% (active) | 31% | 49% | 87.8% (active) | 21% | 23% | 25.6% | 28% | 64% | 65.9% | 23% | 54% | 80.8% (active)
CC1=C(C(=O)OCCO[N+](=O)[O-])C(c2ccccc2[N+](=O)[O-])C(C(=O)OC(C)C)=C(C)N1 (configuration not stated) | 11% | 97% (active) | 83.5% (active) | 22% | 97% (active) | 87.7% (active) | -2% | 97% (active) | 90.3% (active) | 10% | 92% (active) | 86.9% (active) | -3% | 97% (active) | 89.6% (active) | 19% | 97% (active) | 85.5% (active)
Nc1nc(-c2cccnc2)nc(N)c1N=O | 7% | 82% (active) | 61.4% | 15% | 79% (active) | 79.2% (active) | 15% | 88% (active) | 70.6% (active) | 1% | 90% (active) | 66.5% | 36% | 92% (active) | 91.1% (active) | 25% | 94% (active) | 79.1% (active)
C/C(=N/NC(=O)c1ccccc1S(N)(=O)=O)C(CN1CCCCC1)C(C1=C(O)C2C=CC=CC2OC1=O)c1ccccc1 (configuration not stated) | 41% | 41% | 89.7% (active) | 25% | 25% | 91.4% (active) | 19% | 19% | 91% (active) | 8% | 8% | 88.8% (active) | 31% | 31% | 88.8% (active) | 22% | 22% | 88% (active)
C/C(=N\NC(=S)Nc1ccc(C)cc1)c1nc2ncccc2[nH]1 | -9% | 84% (active) | 73.8% (active) | -6% | 88% (active) | 66.2% | 0% | 84% (active) | 66.3% | -36% | 91% (active) | 64.5% | -21% | 97% (active) | 71.5% (active) | 4% | 91% (active) | 50.9%
COc1cccc2c1C(=O)c1c(O)c3c(c(O)c1C2=O)CC(O)(C(C)=O)CC3OC1CC(NCC2(O)OCC(O)C2O)C(O)C(C)O1 (configuration not stated) | 50% | 96% (active) | 88.8% (active) | 34% | 98% (active) | 88.6% (active) | 33% | 98% (active) | 86.8% (active) | 44% | 97% (active) | 87.4% (active) | 34% | 98% (active) | 87.1% (active) | 40% | 96% (active) | 91% (active)
Cc1ccc(S(=O)(=O)OCC2OC(c3ccccc3)OC3C(CO)OC(c4ccccc4)OC23)cc1 (configuration not stated) | -1% | -6% | 16.7% | 0% | -5% | 50.5% | -3% | -6% | 11.3% | 4% | -10% | 16.2% | 0% | -5% | -0.65% | 0% | -6% | 60.5%
Cc1ccc(NC(Nc2ccc(C)cc2C)=C(/C=C(\Cl)[N+](=O)[O-])[N+](=O)[O-])c(C)c1 | 99% (active) | 97% (active) | 96.6% (active) | 99% (active) | 97% (active) | 96.1% (active) | 99% (active) | 97% (active) | 95.5% (active) | 98% (active) | 93% (active) | 93.2% (active) | 99% (active) | 97% (active) | 96% (active) | 99% (active) | 96% (active) | 96.3% (active)
NC(=S)C1CCC(C2CCCCC2)CC1 (configuration not stated) | 5% | 97% (active) | 96.5% (active) | 14% | 96% (active) | 94.8% (active) | 13% | 97% (active) | 97.2% (active) | -4% | 94% (active) | 83.5% (active) | 13% | 97% (active) | 96.3% (active) | 21% | 97% (active) | 95.8% (active)
